Several values for one entry are separate records, joined by “and”; a condition that tells them apart may be missing. Identical values can stand only once. Screen size: about 5,500 compounds; about 2,000 (36%) were called active. Another 18% or so got no clear call; they are omitted. No stated cut-off is given here; in the data, active means normalized growth mostly below about 0.91 (no sharp cut-off); inconclusive means no clear call, values can overlap the other calls; inactive means mostly above about 0.92. The list shows a part of the results.
Experiment: chemical genetic growth profiling, strain panel (AID 1159580);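 further: tested at 20 µM; growth read once vehicle control cultures reached saturation at 30 °C; 1 = growth at the plate median or of vehicle wells; lower values mean less growth of the strain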
Conditions: S. cerevisiae deletion strains, growth OD

Measured: normalized growth

C=CCc1ccccc1OCC(O)CNC(C)C (stereo not given)
inactive: locus YAL013W, strain DEP1, active compounds read low 1 and 0.978 | locus YAL021C, strain ccr4, active compounds read low 1 | locus YAL026C, strain drs2, active compounds read low 1 | locus YAL030W, strain snc1, active compounds read low 0.995 | locus YAL040C, strain CLN3, active compounds read low 0.974 | locus YBL061C, strain skt5, active compounds read low 1 | locus YBR009C, strain hhf1, active compounds read low 0.971 | locus YBR021W, strain FUR4, active compounds read low 0.998 | locus YBR023C, strain chs3, active compounds read low 1 | locus YBR171W, strain sec66, active compounds read low 0.99 | locus YBR229C, strain ROT2, active compounds read low 1 | locus YBR231C, strain swc5, active compounds read low 0.987 | locus YBR279W, strain paf1, active compounds read low 1 | locus YCL011C, strain gbp2, active compounds read low 0.998 | locus YCL016C, strain dcc1, active compounds read low 0.993 | locus YCL029C, strain bik1, active compounds read low 1.02 | locus YCL061C, strain MRC1 (second series), active compounds read low 1 | locus YCL061C, strain MRC1, active compounds read low 0.999 | locus YCL069W, strain vba3, active compounds read low 0.994 | locus YCR088W, strain abp1, active compounds read low 0.992 | locus YDL005C, strain med2, active compounds read low 0.995 | locus YDL035C, strain GPR1, active compounds read low 0.991 | locus YDL040C, strain nat1, active compounds read low 0.995 | locus YDL074C, strain BRE1, active compounds read low 1.01 | locus YDL101C, strain DUN1, active compounds read low 1.01 | locus YDL134C, strain PPH21, active compounds read low 1.01 | locus YDL185W, strain tfp1, active compounds read low 1 | locus YDL192W, strain arf1, active compounds read low 1.02 | locus YDR001C, strain nth1, active compounds read low 1 | locus YDR069C, strain doa4, active compounds read low 0.979 | locus YDR101C, strain arx1, active compounds read low 1.01 | locus YDR137W, strain rgp1, active compounds read low 0.998 | locus YDR150W, strain NUM1, active compounds read low 1 and 1.02 | locus YDR159W, strain sac3, active compounds read low 0.993 | locus YDR162C, strain NBP2, active compounds read low 1 | locus YDR195W, strain ref2 0.913 | locus YDR297W, strain sur2, active compounds read low 1 | locus YDR318W, strain mcm21, active compounds read low 1.01 | locus YDR334W, strain swr1, active compounds read low 0.997 | locus YDR335W, strain msn5, active compounds read low 1 | locus YDR363W, strain ESC2, active compounds read low 0.973 | locus YDR388W, active compounds read low 1 | locus YDR392W, strain spt3, active compounds read low 0.86 | locus YDR502C, strain sam2, active compounds read low 1.01 | locus YEL003W, strain gim4, active compounds read low 0.992 | locus YEL037C, strain rad23, active compounds read low 0.997 | locus YEL061C, strain CIN8 (second series), active compounds read low 1 | locus YEL061C, strain CIN8, active compounds read low 1 | locus YER002W, strain NOP16, active compounds read low 0.975 | locus YER015W, strain faa2, active compounds read low 0.995 | locus YER016W, strain bim1, active compounds read low 0.985 | locus YER110C, active compounds read low 1.02 | locus YER111C, strain swi4, active compounds read low 0.986 | locus YER155C, strain BEM2 (second series), active compounds read low 0.968 | locus YER155C, strain BEM2, active compounds read low 0.999 | locus YER167W, strain BCK2, active compounds read low 1 | locus YFR010W, strain ubp6, active compounds read low 1 | locus YGL078C, strain dbp3, active compounds read low 1.01 | locus YGL086W, strain mad1, active compounds read low 1 | locus YGL167C, strain pmr1, active compounds read low 0.998 | locus YGL173C, strain kem1, active compounds read low 0.997 | locus YGL227W, strain vid30, active compounds read low 0.987 | locus YGL240W, strain doc1, active compounds read low 0.983 | locus YGL248W, strain PDE1, active compounds read low 0.998 | locus YGL253W, strain hxk2, active compounds read low 1 | locus YGR078C, strain PAC10, active compounds read low 1.01 | locus YGR135W, strain pre9, active compounds read low 1.02 | locus YGR229C, strain SMI1, active compounds read low 0.974 | locus YGR252W, strain gcn5, active compounds read low 0.98 | locus YHR013C, strain ard1, active compounds read low 0.943 | locus YHR027C, strain rpn1, active compounds read low 1 | locus YHR030C, strain SLT2, active compounds read low 1 and 0.989 | locus YHR079C, strain IRE1 (second series), active compounds read low 1.01 | locus YHR079C, strain IRE1, active compounds read low 0.972 | locus YHR094C, strain hxt1, active compounds read low 1 | locus YHR129C, strain ARP1, active compounds read low 1.01 | locus YHR142W, strain chs7, active compounds read low 1.01 | locus YHR200W, strain rpn10, active compounds read low 1 | locus YIL066C, strain RNR3, active compounds read low 1.01 | locus YIL073C, strain SPO22, active compounds read low 1.06 | locus YIL125W, strain kgd1, active compounds read low 1.01 | locus YIR030C, strain dcg1, active compounds read low 1.02 | locus YJL092W, strain hpr5, active compounds read low 1 | locus YJL095W, strain BCK1 (second series), active compounds read low 0.995 | locus YJL095W, strain BCK1, active compounds read low 1.02 and 0.978 | locus YJL115W, strain asf1, active compounds read low 1 | locus YJL129C, strain trk1, active compounds read low 0.998 | locus YJL134W, strain LCB3, active compounds read low 0.997 | locus YJL154C, strain vps35, active compounds read low 0.99 | locus YJL164C, strain tpk1, active compounds read low 1.01 | locus YJL166W, strain qcr8, active compounds read low 1 | locus YJL168C, strain set2, active compounds read low 1.01 | locus YJL187C, strain SWE1 (second series), active compounds read low 1.02 | locus YJL187C, strain SWE1, active compounds read low 1.01 | locus YJR043C, strain POL32, active compounds read low 1

From PubChem BioAssay AID1159580 (chemical genetic matrix, 2015)
